An excerpt weighted towards active compounds, which were near 31% of everything screened.
PLAP activator: activates human placental alkaline phosphatase. P05187. purified PLAP enzyme, luminescent substrate read-out; active compounds read high. activation fold at 20 µM. 96,000 tested, 1.2% active. AID 696; in the data active means activation fold above about 2
CYP2C19 act: increases human CYP2C19 enzyme activity | activation factor at 5 µM | AID 1025 | 96,000 tested, under 10 active | recombinant CYP2C19, luciferin-H EGE luminescence; active compounds read high; 0 = fully inhibited enzyme, 1 = untreated enzyme;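 active means activation factor of at least 2 at 5 µM in the primary screen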;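 further: 0 = wells with 2.5 mM tranylcypromine and 1 = vehicle-only wells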
Target sequence (P33261 whole entry, looked up): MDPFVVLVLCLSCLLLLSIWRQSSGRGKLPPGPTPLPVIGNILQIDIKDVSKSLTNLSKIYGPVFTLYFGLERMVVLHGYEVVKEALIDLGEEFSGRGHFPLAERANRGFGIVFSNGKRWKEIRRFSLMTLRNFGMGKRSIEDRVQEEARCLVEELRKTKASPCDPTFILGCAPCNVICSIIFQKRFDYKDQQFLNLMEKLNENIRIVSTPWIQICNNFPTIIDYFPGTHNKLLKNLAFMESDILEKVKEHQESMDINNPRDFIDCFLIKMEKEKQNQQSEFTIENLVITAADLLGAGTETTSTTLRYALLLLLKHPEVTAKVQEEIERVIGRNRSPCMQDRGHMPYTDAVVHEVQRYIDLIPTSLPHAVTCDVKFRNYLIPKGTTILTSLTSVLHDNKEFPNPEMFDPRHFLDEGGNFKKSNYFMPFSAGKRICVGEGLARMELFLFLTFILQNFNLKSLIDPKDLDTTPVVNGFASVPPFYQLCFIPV
CYP2C19 inh: inhibitors of human CYP2C19; 96,000 tested, 21% active; P33261; AID 778; CYP2C19 Supersomes, luciferin-H EGE luminescence, 30 min; inhibition, % at 5 µM;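 active means CYP2C19 inhibition above a set limit at 5 µM in the primary screen, cut at about 50% in these data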;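 further: plate controls were negative control wells for no effect and 2.5 mM tranylcypromine positive control for full effect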
CYP2C9 act: increases human cytochrome P450 2C9 activity | P11712 | recombinant CYP2C9, luciferin-H conversion, luminescence; active compounds read high; factor 1 = untreated enzyme, 0 = blocked | activation factor at 5 µM | 96,000 tested, 1.4% active | AID 1024;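 active means activation factor of 2 or more for CYP2C9 at a 5 µM dose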;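 further: 0 = sulfaphenazole-blocked wells and 1 = vehicle-only wells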
CYP2C9 inh: inhibitors of human CYP2C9; P11712; CYP2C9 Supersomes, luciferin-H conversion, luminescence; inhibition, % at 5 µM; 96,000 tested, 20% active; AID 777;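 active means blocking of liver enzyme CYP2C9 beyond about 50% at 5 µM, limit read from the data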
Starred values were filed as active, the others as inactive; . = no result shown.

SMILES	PLAP activator	CYP2C19 act	CYP2C19 inh	CYP2C9 act	CYP2C9 inh
N#CCC(CNc1ncc(C(F)(F)F)cc1Cl)OC(=O)c1cccc([N+](=O)[O-])c1 (stereo unspecified)	0.9	0	96*	0.3	68*
O=C(c1ccc2c(c1)OCO2)N1CCN=C1SCc1cccnc1	1.1	0.2	76*	0.3	67*
Cc1cccc(OCc2nc(C#N)c(NCCN(C)C)o2)c1	1	0.9	8	1	-2
O=C(CSc1nnc(NC(=O)c2ccco2)s1)NC1CCCCC1	0.9	1.1	-6	0.9	5
O=C(Nc1ccccc1)C1CC(=O)N(c2ccc3c4c(cccc24)CC3)C1 (stereo unspecified)	1.3	1	3	0.4	62*
COCCCn1c(SCc2nc3ccccc3c(=O)[nH]2)nc2ccccc2c1=O	1	0.6	36	0.3	67*
CCn1c(=O)cc(SCC(=O)Nc2ccc(OC)c(OC)c2)c2ccccc21	1.6	0.4	60*	2*	-102
OC(COc1ccc2ccccc2c1Br)Cn1ccnc1 (stereo unspecified)	1.1	0	99*	0	96*
Cc1nn(-c2ccccc2)c(C)c1C(=O)OCC(=O)c1c(N)n(CC(C)C)c(=O)n(C)c1=O	1.5	0.6	39	0.4	61*
Cc1ccc(NC(=O)CSc2nnc(-c3ccco3)c(-c3ccco3)n2)cc1	1.6	0	98*	0	95*
COc1ccc(C(=O)N2CCC(C(=O)O)CC2)cc1	1.1	1	3	0.9	8
Cc1ccccc1NC(=O)C1CCCN(S(=O)(=O)c2cccc3cccnc23)C1 (stereo unspecified)	0.9	0.9	11	1.5	-45
Cc1cc(C)nc(NC(=NCc2ccc3c(c2)OCO3)NC(=O)Nc2ccccc2)n1	0.9	1.1	-13	1	0
Cc1nc2c(C(=O)NCCC3=CCCCC3)c[nH]n2c(=O)c1Cl	1.3	1.1	-8	0.4	56*
COc1cc(C2Nc3ccc4ncccc4c3C3=C2C(=O)CC(C)(C)C3)cc(OC)c1O (stereo unspecified)	1.8	0.4	63*	0.2	76*
CCOC(=O)c1nc2sc(C)c(C)c2c(=O)[nH]1	1.4	1	0	0.9	8
CCCN(CCC)C(=O)c1cc(-c2ccc3c(c2)OCO3)nc2ccccc12	1.5	0	97*	0	100*
COc1cc(NS(=O)(=O)c2ccc(NC(=O)C34CC5CC(CC(C5)C3)C4)cc2)ncn1	0.8	1	-1	1.2	-19
CCOc1ccccc1-c1nc(SCC(=O)O)n[nH]1	1.1	1.1	-11	1.1	-11
CCOC(=O)C1=C(C)C(c2ccccc2O)NC(=O)N1 (stereo unspecified)	1.1	0.8	23	0.7	26
O=C(CCCOc1ccc(Cl)cc1)NCC1CCCO1 (stereo unspecified)	1.2	0.9	9	1.1	-8
C/C(Cl)=C\Cn1c(NCCCn2ccnc2)nc2c1c(=O)n(C)c(=O)n2C	0.9	0.2	77*	0	100*
Cc1nc2sc(C(c3ccc(Cl)cc3)N3CCN(c4ccccc4F)CC3)c(O)n2n1 (stereo unspecified)	1	0.3	67*	0.5	49
N#CCSc1nc2c(c(C3CC=CCC3)c1C#N)CCC2 (stereo unspecified)	0.9	0.8	17	1	4
Cc1ccc(Nc2nc(-c3sc(NC(=O)c4ccc([N+](=O)[O-])cc4)nc3C)cs2)cc1	0.9	0.6	36	0.7	26
SMILES	PLAP activator	CYP2C19 act	CYP2C19 inh	CYP2C9 act	CYP2C9 inh
COc1ccccc1-c1nc(SCC(=O)O)n[nH]1	1	0.9	12	0.9	9
CCOC(=O)c1c(C)nn(Cc2ccccc2)c1N	1.2	0.9	8	0.6	40
O=C(CCc1ccc(S(=O)(=O)N2CCOCC2)cc1)Nc1cc(Cl)ccc1N1CCOCC1	1.4	0.9	10	0.6	43
Cc1ccc(Cl)cc1Nc1nc(-c2sc(NC(=O)c3cccc(Cl)c3)nc2C)cs1	1	0.8	22	0.5	55*
COc1ccc(S(=O)(=O)N2CCC(C(=O)N3CCCC3)CC2)cc1	1.3	0.5	48	1.7	-67
CCc1cc2c(-c3ccccc3)cc(=O)oc2c(CN2CCOCC2)c1O	1.3	0.2	78*	0.1	92*
O=C(COC(=O)c1cccnc1)c1ccc(Cl)c(Cl)c1	1.2	0.2	77*	0.6	39
Nc1nncn1C(=O)c1cc(Br)ccc1Cl	0.8	1	-3	1.2	-24
COc1ccc(-c2nc(CSCC(=O)NCc3ccc4c(c3)OCO4)c(C)o2)cc1OC	1.4	0.3	65*	0.5	53*
OC(Cc1nc2ccccc2[nH]1)c1ccccc1Cl (stereo unspecified)	1.1	0.5	49	0.8	15
O=C(CSc1nnc(CNC(=O)c2cccs2)o1)c1ccc(Cl)cc1	0.7	0.9	14	0.7	34
N#Cc1c(C(F)(F)F)cc(-c2cccc(Cl)c2)[nH]c1=O	1.2	1.1	-8	0.4	61*
CCOC(=O)c1ccc(NC(=O)CCc2ccc(CC)o2)cc1	0.7	0.8	19	0.4	60*
COC(=O)c1ccc(Cl)c(NS(=O)(=O)c2ccc3c(c2)OCCO3)c1	1.1	0.1	87*	0.6	37
COc1ccc(NC(=O)Cn2c(=O)n(CC(=O)NCc3ccco3)c(=O)c3ccccc32)cc1OC	1.1	1.2	-16	0.9	7
CC(=O)Nc1cc2c(cc1C(C)=O)OCCO2	1	0.7	26	0.9	14
CCOC(=O)CC(=O)CSc1nc2c(c(C)c1C#N)CCC2	1.1	0.8	24	0.8	16
N#CCn1c(C2CCCCC2)nc2ccccc2c1=O	0.9	0.3	70*	0.3	65*
CC(C)C12CN3CC(C(C)C)(CN(C1)C3c1ccc3c(c1)OCO3)C2=O (stereo unspecified)	0.9	0.1	92*	0.2	75*
CCC(=O)NC1(C(F)(F)F)C(=O)Nc2c1c(=O)[nH]c(=O)n2Cc1ccco1 (stereo unspecified)	1.1	1.1	-14	1.1	-8
c1ccc2c(COn3nnc4ccccc43)cccc2c1	0.5	0	96*	0.3	70*
O=C(c1noc2c1CCCCC2)N1CCOCC1	1	0.8	17	0.4	58*
O=C(O)C1CSC(CCc2ccccc2)N1 (stereo unspecified)	1	0.9	9	1.1	-7
CC1CCC2(CC1)NC(=O)c1ccccc1O2 (stereo unspecified)	0.9	0.1	93*	0.8	22
COc1cc(NC(=O)c2ccc(Br)o2)c(C(=O)O)cc1OC	1.2	1.1	-15	1.1	-6
Fc1cccc(Cl)c1CSc1nnnn1-c1ccc2c(c1)OCO2	0.8	0.1	92*	0.6	38
O=C(O)CCC(=O)N1CCc2cc(S(=O)(=O)N3CCN(c4ccc(F)cc4)CC3)ccc21	1.4	1.1	-11	1	-2
CC(CCc1ccccc1)NC(=O)c1ccncc1 (stereo unspecified)	1	0	100*	0.1	94*
